Experimental data as given in PubChem BioAssay (Tox21).
Unmarked numbers belong to inactive results. Inconclusive results are not listed. Entries that show only a call come without a potency. Active and inactive are the calls of the source. Unless noted, calls follow the shape of the dose curve; as a rule, active = well fitted curve in the direction sought with a large enough effect in the repeat runs; inconclusive = weak or mixed curves; inactive = no such curve, though single readings can be large; an effect the other way counts as inactive or inconclusive.

Tests used:
[1] = qHTS assay to identify small molecule antagonists of the retinoic acid receptor (RAR) signaling pathway (AID 1159552; also: nearly all actives have a fitted effect of over 50% in size)
Outline: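 Retinol signaling pathway inhibitors screened in C3RL4 RARE-luciferase reporter cells seeded overnight at 37 C, then compounds added with 1 uM (final) retinol as pathway substrate. After 6 hr at 37 C, luciferase luminescence read after 30 min at room temperature.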

[2] = qHTS assay to identify small molecule agonists of the retinoic acid receptor (RAR) signaling pathway (AID 1159553)
Outline: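 C3RL4 cells carrying a RARE luciferase reporter were plated overnight at 37 C, then exposed to compounds in DMSO for 6 hr at 37 C and 5% CO2. Luminescence was read 30 min after luciferase reagent addition at room temperature.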

[3] = qHTS assay to identify small molecule antagonists of the estrogen related receptor (ERR) signaling pathway from Tox21 library - cell viability counter screen (AID 1224834); also: nearly all actives have a fitted effect of over 30% in size
Outline: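 ERR reporter cells were plated 6 h before compound addition, then exposed to test compounds in DMSO for 17.5 h at 37 C. Viability was read as CellTiter-Fluor fluorescence after a 30-minute incubation at 37 C.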

[4] = biological target: Luciferin 4-monooxygenase (Photinus pyralis) (UniProt P08659); test: qHTS assay to identify small molecule inhibitors of firefly luciferase (AID 1224835); also: nearly all actives have a fitted effect of over 25% in size; also: potency is read from the fitted curve at half-maximal effect
Luciferin 4-monooxygenase (Photinus pyralis), sequence (P08659 whole entry, looked up): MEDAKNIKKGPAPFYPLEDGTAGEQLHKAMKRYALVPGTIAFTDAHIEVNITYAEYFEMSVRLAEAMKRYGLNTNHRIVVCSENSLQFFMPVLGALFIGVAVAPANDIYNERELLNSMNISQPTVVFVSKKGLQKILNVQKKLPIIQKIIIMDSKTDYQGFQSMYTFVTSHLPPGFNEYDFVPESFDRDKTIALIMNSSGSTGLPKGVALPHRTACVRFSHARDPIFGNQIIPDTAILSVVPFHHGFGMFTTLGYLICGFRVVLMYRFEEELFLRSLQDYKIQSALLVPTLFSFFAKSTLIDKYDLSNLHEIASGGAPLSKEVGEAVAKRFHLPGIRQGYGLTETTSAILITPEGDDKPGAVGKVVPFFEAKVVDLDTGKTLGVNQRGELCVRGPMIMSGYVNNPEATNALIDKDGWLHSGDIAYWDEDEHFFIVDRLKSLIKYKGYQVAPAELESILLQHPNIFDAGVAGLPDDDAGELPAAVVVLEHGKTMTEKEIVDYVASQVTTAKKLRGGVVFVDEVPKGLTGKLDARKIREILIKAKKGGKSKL
Outline: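 Biochemical qHTS: compounds run as interplate titrations against purified firefly enzyme, with D-luciferin and ATP each at its KM concentration. Light output recorded by CCD imaging.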

[5] = qHTS assay to identify small molecule agonists of the constitutive androstane receptor (CAR) signaling pathway - cell viability counter screen (AID 1224836); also: nearly all actives have a fitted effect of over 45% in size
Outline: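 HepG2 cells stably carrying hCAR and a CYP2B6-2.2kb reporter; 15-concentration compounds plus PK11195 (final 0.75 uM), 23 hr at 37 C/5% CO2. Viability read by CellTiter-Fluor fluorescence.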

[6] = qHTS assay to identify small molecule antagonists of the constitutive androstane receptor (CAR) signaling pathway - cell viability counter screen (AID 1224837); also: nearly all actives have a fitted effect of over 45% in size
Outline: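 HepG2 cells stably expressing hCAR and a CYP2B6-2.2kb reporter were plated and pre-incubated 4 hr at 37 C/5% CO2, then given compounds at 15 concentrations plus 50 nM CITCO (final). After 23 hr, viability was read by CellTiter-Fluor fluorescence.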

[7] = biological target: Nuclear receptor subfamily 1 group I member 3 (Homo sapiens) (UniProt Q14994); test: qHTS assay to identify small molecule antagonists of the constitutive androstane receptor (CAR) signaling pathway (AID 1224838); also: nearly all actives have a fitted effect of over 40% in size
Nuclear receptor subfamily 1 group I member 3 (Homo sapiens), sequence (Q14994 whole entry, looked up): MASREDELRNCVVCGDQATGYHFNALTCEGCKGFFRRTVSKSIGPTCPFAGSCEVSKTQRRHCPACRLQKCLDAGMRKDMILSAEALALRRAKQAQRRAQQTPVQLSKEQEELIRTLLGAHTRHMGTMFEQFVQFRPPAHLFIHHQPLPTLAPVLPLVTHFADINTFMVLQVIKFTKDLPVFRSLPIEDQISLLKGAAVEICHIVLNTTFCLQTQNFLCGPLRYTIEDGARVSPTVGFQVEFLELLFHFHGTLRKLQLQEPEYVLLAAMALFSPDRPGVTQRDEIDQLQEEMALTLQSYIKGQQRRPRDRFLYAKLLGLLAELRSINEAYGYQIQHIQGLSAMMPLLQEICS
Outline: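 HepG2 cells stably co-transfected with hCAR and a CYP2B6-2.2kb luciferase reporter were seeded 4 h before compound addition at 15 concentrations. Cells were stimulated with 50 nM CITCO (final) for 24 h at 37 C; luciferase luminescence was then read.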

[8] = biological target: Nuclear receptor subfamily 1 group I member 3 (Homo sapiens) (UniProt Q14994); test: qHTS assay to identify small molecule agonists of the constitutive androstane receptor (CAR) signaling pathway (AID 1224839);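 also: HepG2 cells stably carrying human CAR and a CYP2B6 luciferase reporter; nearly all actives have a fitted effect of over 15% in size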
Outline: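 HepG2 cells stably co-transfected with hCAR and a CYP2B6-2.2kb luciferase reporter; compounds at 15 concentrations with 0.75 uM PK11195 present. After 24 hr at 37 C, luciferase read by ONE-Glo luminescence.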

[9] = qHTS assay to identify small molecule antagonists of the estrogen related receptor signaling pathway with the pleiotropic PPARgamma coactivator (PGC) from Tox21 10K library - cell viability counter screen (AID 1224840; active = well fitted cell-killing curve with a large enough effect in the repeat runs, not every such curve was filed as active; also: nearly all actives have a fitted effect of over 40% in size)
Outline: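 PGC/ERR cells were seeded at 2,000 cells/well and left 6 hours at 37 C/5% CO2 before pin-tool addition of compounds in DMSO. After 17.5 hours at 37 C, CellTiter-Fluor was added and fluorescence read 30 minutes later.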

[10] = qHTS assay to identify small molecule antagonists of the estrogen related receptor signaling pathway with the pleiotropic PPARgamma coactivator (PGC) from Tox21 10K library (AID 1224841; call rule not given here; also: actives are mostly falling curves and most rising ones were filed inactive; nearly all actives have a fitted effect of over 50% in size)
Outline: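 PGC/ERR reporter cells were seeded at 2,000 cells/well and held 6 hours at 37 C/5% CO2 before pin-tool addition of compounds in DMSO. After 18 hours at 37 C, One-Glo was added and luminescence read after 30 minutes at room temperature.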

[11] = qHTS assay to identify small molecule agonists of the hypoxia (HIF-1) signaling pathway - cell viability counter screen (AID 1224844; calls by dose curve; also: nearly all actives have a fitted effect of over 50% in size)
Outline: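 HRE-bla ME-180 cells in medium with 0.5% dialyzed FBS were preincubated 5 hrs at 37C, exposed to compounds for 17 hrs, then viability was read as CellTiter-Glo luminescence after 30 min at room temperature, in the reporter wells.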

[12] = qHTS assay to identify small molecule agonists of the hypoxia (HIF-1) signaling pathway (AID 1224846; active = well fitted activation curve with a large enough effect in the signal ratio in the repeat runs, not every such curve was filed as active; the % refers to the signal ratio)
Outline: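 HRE-bla ME-180 cells (beta-lactamase reporter under hypoxia response element) were plated at 2,000 cells/well in medium with 0.5% dialyzed FBS, rested 5 hrs, then given compounds in DMSO for 17 hrs at 37C, 5% CO2. Reporter induction was read with CCF4-AM FRET substrate.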

[13] = qHTS assay to identify small molecule agonists of H2AX - cell viability counter screen (AID 1224847; calls by dose curve; also: top concentration of the series differs between compounds; nearly all actives have a fitted effect of over 30% in size)
Outline: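 CHO-K1 cells plated overnight at 37C, then exposed 3 h at 37C to compounds at 15 concentrations (0.76% DMSO final). Viability by CellTiter-Glo luminescence after 30 min at room temperature.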

[14] = qHTS assay to identify small molecule agonists of the estrogen related receptor (ERR) signaling pathway from Tox21 library (AID 1224849; calls by dose curve; also: nearly all actives have a fitted effect of over 15% in size); conditions: ERR reporter cell line, ONE-Glo luciferase, 18 h; at 92.4 µM (top of the series) unless noted
Outline: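 ERR reporter cell line (NTP) seeded, rested 6 h at 37 C/5% CO2, then pinned with Tox21 compounds in DMSO. After 18 h at 37 C, ONE-Glo luciferase luminescence was read following 30 min at room temperature.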

[15] = qHTS RealTime-Glo MT Cell Viability Assay in HepG2 cells - 24 hour (AID 1224867); also: nearly all actives have a fitted effect of over 50% in size
Outline: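 Viability was tracked continuously by NanoLuc luminescence from prosubstrate reduced by living HepG2 cells, at successive time points over 40 h of compound exposure. Cells with reagent were preincubated 5 h at 37 °C before compound addition.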

[16] = biological target: Thyrotropin receptor (Homo sapiens) (UniProt P16473); test: qHTS assay to identify small molecule agonists of the thyroid stimulating hormone receptor (TSHR) signaling pathway (AID 1224843; calls by dose curve; also: nearly all actives have a fitted effect of over 45% in size)
Thyrotropin receptor (Homo sapiens), sequence (P16473 whole entry, looked up): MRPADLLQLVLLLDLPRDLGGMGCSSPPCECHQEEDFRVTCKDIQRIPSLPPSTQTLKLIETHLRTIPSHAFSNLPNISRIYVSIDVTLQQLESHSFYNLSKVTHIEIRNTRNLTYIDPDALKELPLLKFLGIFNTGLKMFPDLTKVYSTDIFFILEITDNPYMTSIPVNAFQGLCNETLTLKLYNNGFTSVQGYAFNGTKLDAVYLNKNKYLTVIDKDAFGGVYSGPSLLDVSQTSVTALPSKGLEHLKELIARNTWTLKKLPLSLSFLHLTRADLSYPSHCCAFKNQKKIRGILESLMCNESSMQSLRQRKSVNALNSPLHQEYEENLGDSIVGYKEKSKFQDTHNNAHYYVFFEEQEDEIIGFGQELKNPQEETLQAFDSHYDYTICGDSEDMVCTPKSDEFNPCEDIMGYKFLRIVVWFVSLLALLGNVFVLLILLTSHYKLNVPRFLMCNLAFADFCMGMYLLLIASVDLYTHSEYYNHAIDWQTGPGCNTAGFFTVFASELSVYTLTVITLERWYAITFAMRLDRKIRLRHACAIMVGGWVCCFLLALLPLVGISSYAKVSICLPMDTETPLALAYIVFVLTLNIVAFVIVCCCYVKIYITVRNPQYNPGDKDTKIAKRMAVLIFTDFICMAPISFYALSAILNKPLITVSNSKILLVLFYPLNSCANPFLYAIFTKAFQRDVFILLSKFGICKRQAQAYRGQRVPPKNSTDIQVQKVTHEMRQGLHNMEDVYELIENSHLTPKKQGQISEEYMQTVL
Outline: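 TSHR-HEK293 cells in agonist mode, 30 min room-temperature step, then cAMP measured by competitive HTRF (cAMP-d2 with anti-cAMP cryptate) after 1 h at room temperature. Tested at 15 concentrations in triplicate.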

[17] = qHTS assay to identify small molecule agonists of H2AX (AID 1224845; active = well fitted activation curve with a large enough effect in the signal ratio in the repeat runs, not every such curve was filed as active; the % refers to the signal ratio)
Outline: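 Wild-type CHO-K1 cells, plated overnight, exposed 3hr at 37C to 15 concentrations (0.76% DMSO final). Lysed, then HTRF anti-pH2AX (S139) cryptate and anti-H2AX-d2 antibodies, 24 hr room temperature; 665/620 nm emission read.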

| Structure (SMILES) | outcome [1] | Potency [2] | outcome [3] | Potency [4] | outcome [5] | outcome [6] | outcome [7] | Potency [8] | outcome [9] | Potency [10] | outcome [11] | outcome [12] | outcome [13] | activity change, positive = activation [14] | outcome [15] | Potency [16] | outcome [17] |
| --- | --- | --- | --- | --- | --- | --- | --- | --- | --- | --- | --- | --- | --- | --- | --- | --- | --- |
| Cc1ccc(O)c([N+](=O)[O-])c1 | inactive | inactive | inactive | inactive | inactive | inactive | inactive | inactive | inactive | inactive | inactive | inactive | inactive | -16.2% | inactive | – | – |
| CC(C)(C)OC(=O)c1ccccc1C(=O)O | inactive | inactive | inactive | – | inactive | inactive | inactive | inactive | inactive | – | inactive | inactive | inactive | – | inactive | inactive | inactive |
| CC(=O)SCC(CC(=O)c1ccc(C)cc1)C(=O)O (configuration not stated) | inactive | inactive | inactive | 27.5 µM (active) | inactive | inactive | – | – | inactive | inactive | inactive | inactive | inactive | 8.89% [at 42.5 µM] | inactive | inactive | inactive |
| CC(CC(=O)Cl)CC(C)(C)C (configuration not stated) | inactive | inactive | inactive | inactive | inactive | inactive | – | – | inactive | inactive | inactive | – | inactive | 5.62% | inactive | – | inactive |
| CCOC(=O)CC | inactive | – | inactive | inactive | inactive | inactive | inactive | inactive | inactive | – | inactive | inactive | inactive | – | inactive | – | inactive |
| O=C(OOC(=O)c1ccccc1)c1ccccc1 | inactive | inactive | inactive | inactive | inactive | – | – | – | inactive | – | inactive | inactive | inactive | – | inactive | inactive | inactive |
